# Screening results as filed in PubChem.
# Many of the other results were omitted from the sample, so hits are more common in it than they were.
# CHX counter – affects cycloheximide protein synthesis inhibition readout, counter-screen | max response, % | AID 2314 | 12% of 300,000 active | cell reporter, cycloheximide protein synthesis inhibition counterscreen; in the data active = max response mostly above about 13%, no sharp cut-off; inactive = mostly below about 14%; also: read at 38.3 µM for the half of the compounds with a filed dose
# AmpC inh no detg – AmpC beta-lactamase inhibition without detergent; Potency, µM (doses to about 57.1 µM), actives largely listed as inhibitors; P00811; 0.52% of 330,000 active; AmpC nitrocefin hydrolysis, absorbance 480 nm, 0.0001% Triton; also: nearly all actives have a fitted effect of over 20% in size
# Target sequence (P00811 whole entry, looked up): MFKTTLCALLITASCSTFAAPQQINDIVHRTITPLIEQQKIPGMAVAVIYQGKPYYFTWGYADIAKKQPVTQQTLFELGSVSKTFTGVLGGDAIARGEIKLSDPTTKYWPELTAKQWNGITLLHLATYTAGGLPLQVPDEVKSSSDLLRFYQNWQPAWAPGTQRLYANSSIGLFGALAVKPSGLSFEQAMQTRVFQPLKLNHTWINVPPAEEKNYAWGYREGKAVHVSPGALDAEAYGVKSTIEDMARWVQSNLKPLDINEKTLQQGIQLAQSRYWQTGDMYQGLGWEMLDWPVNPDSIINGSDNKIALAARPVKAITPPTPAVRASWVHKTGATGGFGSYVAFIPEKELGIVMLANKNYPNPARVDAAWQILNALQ
#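 20 mM phosphate pH 7.0 + 0.01% (detergent screen) or 0.0001% Triton X-100; 5.3 nM AmpC reagent; cpd preinc 15 min RT; nitrocefin (800 uM stock) to start; A480 q20 s × 4 min; Activity was normalised to no-enzyme and no-compound control wells.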
# SARS PLP yeast – inhibitors of SARS-CoV papain-like protease in yeast. S. cerevisiae expressing SARS-CoV PLpro, growth rescue. Potency, µM (titrated, usually from 32.9 µM), most hits filed as activators. 0.19% of 330,000 active; calls by dose curve; also: nearly all actives have a fitted effect of over 55% in size
# Shiga toxin inh – Shiga toxin inhibition; Vero cells, Shiga toxin protein synthesis inhibition reporter; inhibition, % at 38.7 µM; 9.2% of 290,000 active; in the data active = inhibition mostly above about 28%, no sharp cut-off; inactive = mostly below about 43%
# AMA1 RON2 block – inhibitors of Plasmodium falciparum AMA1-RON2 interaction | AID 720542 | 0.2% of 360,000 active | Potency, µM (doses to about 58.2 µM), most hits filed as inhibitors | AlphaScreen AMA1-biotinylated RON2 peptide binding; also: nearly all actives have a fitted effect of over 45% in size
#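 AMA1 (3D7) with his tag at 25 nM final met compounds first, then biotinylated RON2 peptide at 25 nM; detection used donor plus acceptor beads, 10 µg/mL apiece, read by AlphaScreen after 30 min at room temperature.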
# AmpC inh detg – AmpC beta-lactamase inhibition with detergent present. Potency, µM (titrated, usually from 114 µM), actives largely listed as inhibitors. AmpC hydrolysis of nitrocefin, absorbance 480 nm, 0.01% Triton. 0.041% of 370,000 active. P00811. AID 485294; also: nearly all actives have a fitted effect of over 25% in size
#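 AmpC (5.3 nM in the dispensed reagent) in 20 mM phosphate pH 7.0 with 0.01% (detergent screen) or 0.0001% Triton X-100 was preincubated with compounds for 15 min at room temperature. Nitrocefin was then added from an 800 uM solution, and hydrolysis was followed at 480 nm.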
# Hits are given with their value; . = inactive; ? = inconclusive; / = no result given; + = active, no number; [ ] = remark or other dose. Unless noted, calls follow the shape of the dose curve; as a rule, active = well fitted curve in the direction sought with a large enough effect; inconclusive = small, poorly fitted or top-dose-only effect, or another doubt; inactive = no such curve, though single readings can be large; an effect the other way counts as inactive or inconclusive.
SMILES,CHX counter,AmpC inh no detg,SARS PLP yeast,Shiga toxin inh,AMA1 RON2 block,AmpC inh detg
Cc1cc(C(=O)CSc2nnnn2C)c(C)n1-c1ccc2c(c1)OCCO2,37,.,.,142,.,.
COc1cccc(CNc2cccc3cccnc23)c1O,16,.,.,+,.,.
Cc1cc(C)c(OCC(=O)Nc2nc(-c3ccccn3)cs2)c(C)c1,.,.,.,.,.,.
Cc1cc(S(=O)(=O)N2CCN(c3ccccn3)CC2)ccc1F,.,.,.,.,.,?
Cc1nc2ccc(C(=O)c3ccccc3)cc2[nH]1,34,.,.,53,.,.
COc1cc2ccccc2cc1C(=O)OCC(=O)N1CCOCC1,.,.,.,.,.,.
C/C(=N\NC(=O)c1cnccn1)c1ccc([N+](=O)[O-])cc1,20,.,.,.,.,.
CC(=O)Nc1ccc(/C=C2\CCc3ccccc3C2=O)cc1,.,.,.,.,.,.
CN1C(=O)/C(=C/c2ccc(OCc3ccc(C(=O)O)cc3)c(Cl)c2)NC1=S,.,.,.,.,.,?
C/C(=N\OCc1ccccc1C#N)c1cc2ccccc2o1,35.8,.,.,71.2,.,.
C/C(CC(=O)Nc1ccc(C)c(Cl)c1)=N\NC(=O)c1ccco1,45,.,.,94,.,.
FC(F)(F)c1cc(Oc2ccccc2Cl)nc(-c2ccccn2)n1,.,.,.,.,.,.
O=C(Cn1cncn1)N/N=C/c1cc([N+](=O)[O-])ccc1O,.,.,.,.,.,.
O=C(c1cc(F)ccc1F)N1CCC(N2CCC(C(=O)N3CCCC3)CC2)CC1,17.3,.,.,.,.,.
COc1cccc(Nc2nc(-c3sc(C)nc3C)cs2)c1,42,.,.,62,?,.
O=C(CSc1nncc(=O)[nH]1)Nc1cccc([N+](=O)[O-])c1,.,.,.,.,.,.
CCC(=O)N1CCc2cc(S(=O)(=O)CCC(=O)Nc3ccc(Cl)c(C(F)(F)F)c3)ccc21,/,/,/,/,/,.
CC(=O)c1sc(NC(=O)c2ccc(Br)o2)nc1C,38,.,.,34,.,.
Fc1ccc(CN2CCN(c3ccc(Cl)cc3)CC2)cc1,.,.,.,.,.,.
Cc1cc(N2CCC(C)CC2)n2nc(C)c(-c3ccccc3)c2n1,.,.,.,.,.,.
O=C(C1CCN(C2CC(=O)N(c3ccc(F)cc3)C2=O)CC1)N1CCOCC1 (stereo not given),.,.,.,.,.,.
FC(F)(F)c1cnc(-c2cnc(-c3ccncc3)nc2)c(Cl)c1,20,.,.,.,.,.
Cc1ccc(NC(=O)CCc2ccc(C)o2)cc1,16,.,.,/,.,.
COc1ccccc1N1CCN(S(=O)(=O)c2ccc3[nH]c4c(c3c2)CCCC4)CC1,/,/,/,/,/,.
CCOC(=O)c1sc2ncn(CC(=O)Nc3cc(Cl)ccc3C)c(=O)c2c1C,/,/,/,/,/,.
SMILES,CHX counter,AmpC inh no detg,SARS PLP yeast,Shiga toxin inh,AMA1 RON2 block,AmpC inh detg
O=C(Nc1nc2ccc(Cl)cc2s1)c1cc(=O)c2ccccc2o1,/,/,/,/,/,.
COc1cc(/C=N\NC(=O)c2ccc(Cn3nc([N+](=O)[O-])c(Cl)c3C)o2)ccc1O,.,.,.,.,.,.
CCOc1ccc2oc(-c3ccccc3)c(C(=O)N3CCN(C)CC3)c2c1,.,.,.,.,.,.
CC1=C(C(=O)Nc2ccccc2C(=O)NCc2ccccc2)SCCO1,.,.,.,.,.,.
Cc1cccc(OCC(=O)O/N=C(\N)c2ccccn2)c1C,28.1,.,.,64.8,.,.
Cc1nc(Nc2ccccc2C(F)(F)F)sc1C(=O)N(C)C,26,.,.,45,.,.
CCn1ccnc1CN(C)C(=O)c1cc(COc2ccc(OC)c3ccccc23)on1,8.3,.,.,.,.,.
O=C(CSc1n[nH]c(-c2ccco2)n1)Nc1ccccc1,/,.,.,/,.,.
Cc1ccc(NC(=O)c2cc3nc(C)cc(C)n3n2)cc1,47,.,.,101,.,.
Cc1nc2ccccc2nc(C)c1=NOCc1ccccc1Cl,39,.,.,86,.,.
COc1ccc(/C=C2\CCc3ccccc3C2=O)cc1Cn1cccn1,41,.,.,69,.,?
O=C(N/N=C/c1cccs1)c1ccc2c(c1)OCO2,25,.,.,.,.[11.6 µM],.
O=C(Nc1nnc(C2CCCO2)s1)c1cccs1 (stereo not given),17,.,.,.,.,.
CCNC(=S)NC1CC2CCCC(C1)N2Cc1ccco1 (stereo not given),.,.,.,.,.,.
O=C(c1ccccc1)C1CCN(C(=O)C2CCC(=O)N(Cc3cccc(F)c3)C2)CC1 (stereo not given),.,.,.,.,.,?
CC(=O)/C=C/c1ccc2ccccc2n1,22,.,.,.,.,.
CCNC(=S)N1CCN(S(=O)(=O)c2ccccc2C(F)(F)F)CC1,.,.,.,.,.,.
Cc1ccc(C2(CCNCc3ccc(N(C)C)cc3)CCOC(C(C)C)C2)cc1 (stereo not given),.,.,.,.,10µM,.
CCC/C(=N\NC(=O)CNC(=O)/C=C/c1ccco1)c1ccccc1,13,.,.,.,.,.
Cc1ccc(NC(=O)COC(=O)[C@H](C)NC(=O)c2ccccc2)cc1S(=O)(=O)N1CCOCC1,.,.,.,.,.,.
O=C(Nc1ccc(OC(F)F)c(Cl)c1)Nc1ccc2c(c1)OCO2,.,.,.,.,.,?
O=C(c1ccccc1)c1ncc[nH]1,19,.,.,.,.,.
O=C(O)C1=CC(=C(c2ccc(O)c(C(=O)O)c2)c2ccc(O)c(C(=O)O)c2)C=CC1=O,/,8.91µM,/,/,/,8.91µM
Cc1ccc(C(=O)Nc2ccc(C(=O)N/N=C/c3cccnc3)cc2)cc1,.,.,.,.,.,.
COc1ccc(NC(=O)CCCc2ccccc2)cc1OC,53.9,.,.,89.3,.,.
SMILES,CHX counter,AmpC inh no detg,SARS PLP yeast,Shiga toxin inh,AMA1 RON2 block,AmpC inh detg
Cc1ccc(Cl)cc1Nc1nc(N2CCOCC2)nc(N2CCOCC2)n1,.,.,.,.,.,.
CCOC(=O)Nc1ccc2c(C)cc(=O)oc2c1,30,.,?,60,.,.
CC(C)COP(=O)(OCC(C)C)C(Nc1ccccc1)c1ccccc1 (stereo not given),.,.,.,.,.,.
Nc1cc(N)nc(SCc2ccccc2)n1,41,.,.,53,.,.
CC(C)C[C@H]1CN([C@@H](Cc2ccc(O)cc2)CN2CCC[C@H]2CN2C(=O)C(=O)NC[C@@H]2Cc2ccc(O)cc2)C(=O)C(=O)N1CCc1ccccc1,/,/,/,/,.,/
COc1ccccc1Oc1c(C)oc2cc(OC(=O)N(C)C)ccc2c1=O,.,.,.,.,.,.
